In all, about 650,000 compounds went through this assay and about 6,800 (1%) were called active. Only a selection was taken, and actives are over-represented in it overall. Values without a mark were called inactive. No stated cut-off is given here; in the data, active means activation above about 4.9%; inactive means the rest.

The target in this experiment is G-protein coupled receptor 151 (Homo sapiens) (UniProt Q8TDV0). As to the kind of experiment: activates the human receptor GPR151, primary screen, cell-based, PathHunter beta-arrestin, luminescence (AID 1508602).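 Further: 0% = median of compound wells and 100% = cells with positive control.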 The following applies: PathHunter beta-arrestin GPR151 cells, at 11.2 µM, hits give high values.
G-protein coupled receptor 151 (Homo sapiens), sequence (Q8TDV0 whole entry, looked up): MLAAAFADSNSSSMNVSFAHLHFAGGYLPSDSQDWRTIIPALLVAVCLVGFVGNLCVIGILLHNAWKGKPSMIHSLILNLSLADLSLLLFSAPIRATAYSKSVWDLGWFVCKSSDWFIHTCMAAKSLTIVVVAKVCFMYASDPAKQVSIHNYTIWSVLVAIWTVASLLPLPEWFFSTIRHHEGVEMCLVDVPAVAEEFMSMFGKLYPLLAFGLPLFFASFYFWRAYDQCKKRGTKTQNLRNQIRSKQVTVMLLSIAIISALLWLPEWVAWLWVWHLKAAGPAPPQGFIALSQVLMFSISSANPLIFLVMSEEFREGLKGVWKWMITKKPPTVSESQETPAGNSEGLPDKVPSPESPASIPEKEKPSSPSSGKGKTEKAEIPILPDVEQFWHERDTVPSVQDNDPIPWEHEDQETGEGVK
On to `CCCC1=C(C(=O)OCC)C(c2cccc(F)c2)C(C#N)=C(N)O1` (stereo not drawn), for which the activation was 0.841%.
As for `Cc1nc(NC(=O)CSc2nnc3c(C)cc4cc5c(cc4n23)OCCO5)sc1C`, the activation was 0.827%.
In the case of `CN(C)CCNC(=O)C(=O)NCC1OCCCN1S(=O)(=O)c1ccc(F)cc1` (stereo not drawn), the activation was -0.149%.
With `CCSc1nnc(CC(N)=O)c2ccccc12` the figure was -0.522%.
With `O=C(NCCc1ccc(O)cc1)c1cccc(Nc2ccncn2)n1` the figure was -1.69%; with `CCCCOC(=O)C1=C(C)NC2=C(C(=O)CCC2)C1c1cccc([N+](=O)[O-])c1` (stereo not drawn), 6.33% (active).
For the compound `Cc1ncc(CO)c(/C=N/NC(=O)c2cc3c(s2)CCC(C)C3)c1O` (stereo not drawn), the activation is -0.38%.
Regarding `O=C(Nc1cccc(N2CCC(NCC3COc4ccccc4O3)CC2)c1)c1cccnc1` (stereo not drawn), the activation is 0.419%.
`COc1ccc(/C=N/N2CCN(c3ccccn3)CC2)cc1`: the activation was 0.849%.
With `CC(=O)NS(=O)(=O)c1ccc(NC(=O)/C=C/c2ccccc2Cl)cc1` the figure was 0.647%; with `COc1ccc(CCNc2cc(C)nc(Nc3cccc(N(C)C)c3)n2)cc1`, 8.12% (active); with `COc1cc([N+](=O)[O-])ccc1NC(=O)N1CCN(C2CCCCC2)CC1`, -0.0069%.
With `Cc1ccc(C(C)C)c(OCCN2CCNCC2)c1` the figure was 0.889%.
Take `Cc1ccccc1-c1cccc(CN2CCC(=O)N(C)CC2)c1`: the activation is 0.112%.
`CC(=O)N1CCN(Cc2ccc3c(c2)CN(Cc2c[nH]c4ccccc24)CCO3)CC1`: the activation was 2.78%.
Regarding `CCN1C(=O)S/C(=C/c2cccc(C(F)(F)F)c2)C1=O`, the activation is 1.18%.
`O=C(O)C1CC=C(Cl)CC1C(=O)Nc1cccc([N+](=O)[O-])c1` (stereo not drawn): the activation was -0.78%.
With `Cc1cccc(OCCN2CCNCC2)c1C`, the activation is 0.825%.
With `O=C(c1cc(=O)oc2cc(OCc3ccccc3)ccc12)N1CCN(c2ccccn2)CC1` the figure was -0.0035%; with `COc1cccc(C(=O)NC(=S)Nc2ccc(OC)cc2OC)c1`, 10.4% (active).
For `CCOC(=O)c1c(-c2ccc(C)cc2)csc1NC(=O)CNCCCO`, the activation is 0.601%.
With `FC(F)(F)c1ccc(Cn2cnc3c(NCc4cccc(C(F)(F)F)c4)nc(Nc4ccc(N5CCOCC5)cc4)nc32)cc1` the figure was 5.04% (active); with `CC1CCN(C(=O)C2CCCN2c2nnc(N3CCCC3=O)s2)CC1` (stereo not drawn), 0.834%; with `COc1ccc2c(c1)C(Cc1csc(C)n1)(c1ccc(F)cc1)C(=O)N2` (stereo not drawn), 0.748%.
As to `COc1ccc(CN(N=Nc2nonc2C)c2nonc2C)cc1`, the activation was -0.147%.
As to `COc1ccc(OC)c(NC(=S)Nc2ccccn2)c1`, the activation is 9.49% (active).
With `CCSc1c(O)cnn(-c2ccccc2)c1=O` the figure was 0.94%.
For the compound `Cc1ccnc(NC(=O)Nc2sc3nc4n(c(=O)c3c2C)CCC(C)CC4)c1` (stereo not drawn), the activation is 0.22%.
With `CC(C)CC(C(=O)Nc1cccc([N+](=O)[O-])c1)N1C(=O)c2ccccc2C1=O` (stereo not drawn), the activation was 15.7% (active).
For `Cc1nc2nc(SCc3c(F)cccc3Cl)nn2c(C)c1Cc1c(F)cccc1Cl`, the activation is 0.427%.
Consider `Cc1cccc(NC(=O)CCn2c(=O)oc3ccccc32)c1`, for which the activation is -0.466%.
As to `C=CCc1cc(C)ccc1OCCCn1ccnc1`, the activation is 2.6%.
With `O=C(Cc1ccccc1)N1CCCc2ccccc21` the figure was 0.472%; with `O=C1N[C@@H](Cc2ccc(Cl)cc2)C(=O)N2C[C@@H](NCc3nc(-c4ccc(F)cc4)cs3)C[C@@H]12`, -2.22%; with `COCC(=O)NC(C)c1nnc(SCc2ccccc2C)n1C` (stereo not drawn), -0.733%.
As to `CC(=O)Nc1nnc(CCOCC(C)OCCc2nnc(NC(C)=O)s2)s1` (stereo not drawn), the activation is 5.04% (active).
`CCOc1ccc(CCNC(=O)Cn2c(-c3cncs3)nc3ccccc32)cc1OCC`: the activation is -0.67%.
For the compound `COc1ccc(CC(=O)Nc2ccc(C(=O)Nc3ccccc3C(=O)O)cc2)cc1`, the activation was 1.57%.
Consider `CC1CCN(C(=O)C(NS(=O)(=O)c2ccc3c(c2)oc(=O)n3C)C(C)C)CC1` (stereo not drawn), for which the activation is 7.77% (active).
Turning to `NC(=O)c1ccc(NC(=O)CSc2nc(N)c(NC(=O)c3ccccc3)c(=O)[nH]2)cc1`, the activation is -0.254%.
As for `CCOC(=O)C1CCN(C(=O)CN2C(=O)c3cccnc3Oc3ccc(C)cc32)CC1`, the activation is 2.66%.
As for `FC(F)Oc1ccccc1C1C=C(c2ccc(Cl)cc2)Nc2nnnn21` (stereo not drawn), the figure is -0.0148%; as for `CC(C)Nc1cc(N2CCC3(CC2)OCCO3)c2noc3c2c1C(=O)c1ccccc1-3`, 3.8%; as for `CC(C)(C)NC(=O)Cc1coc2ccc3ccccc3c12`, 5.9% (active).
Turning to `CN(Cc1nc(-c2ccc3c(c2)OCO3)no1)C1CCCc2ccccc21` (stereo not drawn), the activation was 6.73% (active).
In the case of `CC(=O)c1cccc(-c2cc(C(=O)Nc3ccc(N4CCOCC4)cc3)ccn2)c1`, the activation was 1.66%.
With `Cn1c(=O)c2c(nc(SCC(=O)O)n2Cc2ccc(F)cc2)n(C)c1=O` the figure was 8.98% (active); with `COc1ccccc1/C=C/CN1CCNC(=O)C1CC(=O)NC1CC1` (stereo not drawn), -1.56%.
For `COc1ccccc1-n1c(C)nc2cc(C(=O)NCc3ccc4c(c3)OCO4)ccc21`, the activation was -0.911%.
Regarding `O=S(=O)(c1ccc(F)cc1)N1CCN(C(=S)NC2CCCC2)CC1`, the activation is -1.65%.
Consider `Cc1c(C)n2c(SCC(=O)Nc3ccc4c(c3)OCO4)nnc2[nH]c1=O`, for which the activation is 1.02%.
As for `COc1ccc(NC(=O)C23CCC(C)(C(=O)C2)C3(C)C)c(OC)c1` (stereo not drawn), the figure is 0.482%.
On to `COc1ccc(CCNC(=O)c2ccccc2C(=O)O)cc1OC`, for which the activation was -1.14%.
`CNC(=O)c1c(NC(=O)c2ccc(OC)cc2)sc2c1CCCCC2`: the activation is -1.51%.
With `COC(=O)Cn1ncc2c3ccccc3n(Cc3cccc(Cl)c3)c2c1=O` the figure was 4.95% (active); with `O=C1CC(N2CCN(c3ccc(Cl)cc3)CC2)C(=O)N1c1ccc(Cl)c(Cl)c1` (stereo not drawn), -0.621%; with `CCCCN(C)CCCN(Cc1ccco1)C(=S)Nc1ccc(Cl)c(C)c1`, -0.264%.
With `O=C(C1CCN(S(=O)(=O)Cc2ccccc2)CC1)N1CCCc2ccccc21` the figure was 8.15% (active); with `COc1ccccc1NC(=O)CSc1nnc(-c2ccc(O)cc2)o1`, -0.782%.
Take `COc1ccc([N+](=O)[O-])cc1NC(=O)c1cccc(Cl)c1Cl`: the activation is -1.48%.
Take `CCOC1=C/C(=C/c2c(N)n3nc(N4CCCC4)sc3nc2=O)C=CC1=O`: the activation is -1.93%.
In the case of `O=C(c1ccccc1)N1CCCCC(Sc2ncnc3sc4c(c23)CCCC4)C1=O` (stereo not drawn), the activation is 5.26% (active).
With `Cc1ccc(CNC(=O)CCC2CCCN(C(=O)c3cccc(-c4ccco4)c3)C2)o1` (stereo not drawn) the figure was -0.6%; with `O=C(NC1CC1)c1ccc(-c2cccc(C(=O)NCc3ccccc3)n2)cc1`, -1.55%; with `COc1ccc(NC(=O)Cn2nnc(-c3ccccc3NC(=O)c3cccc(C)c3)n2)cc1`, -0.639%.
With `CC1=C(C(=O)OCc2ccc3c(c2)OCO3)C(c2ccc(Cl)c(Cl)c2)NC(=O)N1` (stereo not drawn), the activation was -0.562%.
With `Cn1cccc1CC(=O)N/N=C\c1c(Cl)cccc1Cl` the figure was 0.023%.
For `CC1CCCC(NCc2c(C(=O)O)n(Cc3ccc(F)cc3)c3ccccc23)C1C` (stereo not drawn), the activation was 0.786%.
As to `CCOc1ccccc1NC(=O)CCc1nc(-c2ccc(OC)c(OC)c2)no1`, the activation is -1.02%.
`COc1ccc(C2CC(c3cccs3)=NN2C(=O)CSc2nnc(CNC(=O)c3cccc(C)c3)n2Cc2ccccc2)cc1` (stereo not drawn): the activation is -0.0797%.
In the case of `CCOC(=O)COc1cccc2c(=O)n(CC(=O)Nc3cccc(Cl)c3)ccc12`, the activation is -0.932%.
For the compound `CCSc1nnc(NC(=O)CSc2nc3ccccc3[nH]2)s1`, the activation is 0.0173%.
Consider `Cc1ccc(C(=O)N/N=C\c2ccccc2O)cn1`, for which the activation is -0.843%.
In the case of `O=S(=O)(NCc1csc(-c2cccnc2)n1)c1ccc2ccccc2c1`, the activation is 5.9% (active).
In the case of `O=C(NCc1ccsc1)c1ccc(-n2cccc2)cc1`, the activation was 6.14% (active).
As for `O=C(CN1C(=O)c2ccccc2C1=O)NC(c1ccccc1)c1ccc(Br)cc1` (stereo not drawn), the activation is 5.23% (active).
As for `CCN1CCN(Cc2cc([N+](=O)[O-])ccc2O)CC1`, the figure is -0.921%; as for `COc1ccc(-c2noc(N3CCC(C(=O)NCCCOC(C)C)CC3)n2)cc1`, 2.42%; as for `CCOc1ccc(/C(O)=C2/C(=O)C(=O)N(CCN(CC)CC)C2c2ccc(C)cc2)c(C)c1` (stereo not drawn), 0.496%.
Turning to `CCC(CC)C(=O)Nc1cccc(F)c1`, the activation was 4.27%.
Take `COc1ccc(NC(=O)CCN2CCN(C=O)CC2)cc1`: the activation was -1.28%.
For `CCOC(=O)C1=C(CC)OC(N)=C(C#N)C1c1ccc(C(F)(F)F)cc1` (stereo not drawn), the activation was 5.43% (active).
For the compound `CC(C(=O)NCc1ccc(F)cc1)n1c2ccccc2c2cn[nH]c(=O)c21` (stereo not drawn), the activation was 0.149%.
In the case of `CCCCCCOC(=O)c1ccc(-c2ccc(-c3ccc(C(=O)OCCCCCC)cc3)cc2)cc1`, the activation is -1.7%.
Consider `CC(=O)N1CCc2c(sc(NC(=O)CCS(=O)(=O)c3ccccc3)c2C#N)C1`, for which the activation was -0.234%.
Regarding `Nc1nnc(SCC(=O)OCC(=O)NCc2ccccc2)s1`, the activation is -1.05%.
Consider `CC12c3ccccc3C(c3ccccc31)C1C(=O)N(c3cccc(C(F)(F)F)c3)C(=O)C12` (stereo not drawn), for which the activation was 1.26%.
As to `CCOC(=O)c1c(NC(=O)CSc2nnc(CNC(=O)Cc3ccc(OC)cc3)n2-c2ccc(F)cc2)sc2c1CCCC2`, the activation was -0.665%.
As to `CC1CCCN(CC(O)COc2ccc3c(c2)OCO3)C1` (stereo not drawn), the activation is -0.477%.
In the case of `CCCNc1nc(N2CCOCC2)nc2cc(OC)c(OC)cc12`, the activation is -0.145%.
In the case of `CC(Nc1ccc(-c2cccc(C=O)c2)cn1)c1ccc(F)cc1` (stereo not drawn), the activation is 3.31%.
`COc1ccc(C2C(C#N)=C(N)Oc3c2c(C)nn3-c2ccccc2)cc1` (stereo not drawn): the activation is 8.46% (active).
On to `Cn1c2ccccc2c2nnc(SCCCCC(=O)Nc3cccc4ccccc34)nc21`, for which the activation was -1.31%.

The record behind these values is PubChem BioAssay AID1508602 (The Scripps Research Institute Molecular Screening Center, 2020).
